The nature of assay [1]: A CellTox Green Cytotoxicity Assay to monitor cytotoxicity in HepG2 cells - 0 hour (AID 1224882). Further: nearly all actives have a fitted effect of over 35% in size. Further: potency means the concentration at half of the fitted maximal effect. The gist of the method: (§1)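 HepG2 cells, 600/well, preincubated 5 h with CellTox Green dye, then exposed to Tox21 compounds in DMSO at 37 C for up to 40 h. Dead-cell DNA fluorescence read at the indicated time point.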
Assay [2] in a line: A CellTox Green Cytotoxicity Assay to monitor cytotoxicity in HepG2 cells - 32 hour (AID 1224883). Further: nearly all actives have a fitted effect of over 50% in size. Further: potency means the concentration at half of the fitted maximal effect. The gist of the method: as §1
The nature of assay [3]: A CellTox Green Cytotoxicity Assay to monitor cytotoxicity in HEK293 cells - 8 hour (AID 1224884). Further: nearly all actives have a fitted effect of over 35% in size. The essentials: (§2)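 HEK293 cells, 600/well, were preincubated 5 hours and then exposed to compounds at 37 C for up to 40 hours. A cell-impermeant cyanine dye staining dead-cell DNA was read by fluorescence at 0, 8, 16, 24, 32 and 40 h time points.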
Assay [4] in a line: qHTS RealTime-Glo MT Cell Viability Assay in HepG2 cells - 16 hour (AID 1224885). Further: nearly all actives have a fitted effect of over 50% in size. Further: potency means the concentration at half of the fitted maximal effect. The gist of the method: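 qHTS, HepG2, 600 cells/well, RealTime-Glo (NanoLuc + prosubstrate) added with cells; 5 h preincubation; DMSO compound addition; 37 C; luminescence at 0/8/16/24/32/40 h.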
Background: In qHTS, concentration-response curves come from the screen itself.

The nature of assay [5]: qHTS RealTime-Glo MT Cell Viability Assay in HEK293 cells - 24 hour (AID 1224886). Further: nearly all actives have a fitted effect of over 50% in size. Further: potency means the concentration at half of the fitted maximal effect. The essentials:
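Assay medium contained NanoLuc luciferase plus cell-permeant prosubstrate, added with HEK293 cells at 600 cells/well. After 5 h at 37 C/5% CO2 compounds were added; plates stayed at 37 C for 40 h with serial luminescence reads.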

Assay [6] can be described thus: qHTS RealTime-Glo MT Cell Viability Assay in HEK293 cells - 8 hour (AID 1224887). Further: top concentration of the series differs between compounds; nearly all actives have a fitted effect of over 50% in size. The essentials: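 600 cells/well were plated with the nonlytic NanoLuc/prosubstrate reagent, pre-incubated 5 h, then given 23 nL of compound in DMSO. Incubation at 37 C for 40 h, with luminescence from viable-cell-reduced substrate read repeatedly from 0 h.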
Assay [7] in a line: A CellTox Green Cytotoxicity Assay to monitor cytotoxicity in HEK293 cells - 16 hour (AID 1224888). Further: nearly all actives have a fitted effect of over 35% in size. The gist of the method: as §2
Assay [8] can be described thus: A CellTox Green Cytotoxicity Assay to monitor cytotoxicity in HepG2 cells - 8 hour (AID 1224890). Further: nearly all actives have a fitted effect of over 45% in size. Further: potency means the concentration at half of the fitted maximal effect. The gist of the method: as §1
Assay [9] can be described thus: qHTS assay to identify small molecule antagonists of the estrogen receptor alpha (ER-alpha) signaling pathway using the BG1 cell line in the presence of 0.1 nM 17-beta-estradiol - cell viability counter screen (AID 1259241). Further: nearly all actives have a fitted effect of over 40% in size. The essentials:
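Viability in VM7Luc4E2 cells after 22 hr compound exposure under 0.1 nM 17beta-estradiol stimulation, by CellTiter-Fluor.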

The nature of assay [10]: qHTS assay to identify small molecule phospholipidosis (PLD) inducers (AID 1259344; active means well fitted curve in the direction sought with a large enough effect; an effect the other way counts as inactive or inconclusive). The essentials: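 Quantitative HTS in HepG2: compound plus LipidTOX Red dye for 24 h, paraformaldehyde fixation with Hoechst 33342, widefield high-content imaging; amiodarone as positive and DMSO as negative control.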
A short description of assay [11]: qHTS assay to identify small molecule HDAC inhibitors (AID 1259364). Further: top concentration of the series differs between compounds; nearly all actives have a fitted effect of over 45% in size. The essentials:
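Wild-type HCT-116 cells, plated overnight at 37 C, exposed to compounds 2 hr at 37 C; luminogenic HDAC-Glo substrate then added 30 min at room temperature. Luminescence reports relative endogenous class I/II HDAC activity.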

A short description of assay [12]: qHTS assay to identify small molecule agonists of the sonic hedgehog signaling (Shh) pathway - cell viability counter screen (AID 1259366). Further: nearly all actives have a fitted effect of over 50% in size. Further: potency means the concentration at half of the fitted maximal effect. The essentials:
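Stable Gli1-Luc NIH/3T3 clone, 2,000 cells/well. Compound exposure 24hr at 37C. Read-out: CellTiter-Fluor fluorescence.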

Assay [13] is described as follows: qHTS assay to identify small molecule antagonists of the sonic hedgehog signaling (Shh) pathway - cell viability counter screen (AID 1259367). Further: nearly all actives have a fitted effect of over 55% in size. Further: potency means the concentration at half of the fitted maximal effect. The essentials:
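Seed 3T3 Gli1-Luc cells at 2,000 per well; incubate 4 hr; add compound in DMSO, then conditioned medium; incubate at 37C with 5% CO2; add CellTiter-Fluor after 23 hr; read fluorescence 1 hr later.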

Assay [14] in a line: qHTS assay to identify small molecule antagonists of the sonic hedgehog signaling (Shh) pathway (AID 1259369; calls by dose curve; further: nearly all actives have a fitted effect of over 45% in size; further: potency means the concentration at half of the fitted maximal effect). The gist of the method: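 NIH/3T3-derived Gli1-Luc reporter cells plated 4 h, dosed with compound, then stimulated with conditioned medium for 24 h at 37 C. Firefly luciferase luminescence read after 30 min with detection reagent at room temperature.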
Assay [15] can be described thus: qHTS assay to identify small molecule agonists of the sonic hedgehog signaling (Shh) pathway (AID 1259368; calls by dose curve;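 further: NIH/3T3-derived 3T3Gli1-Luc cells carrying a stable Gli1-driven firefly luciferase reporter; series mostly up to about 92 µM; nearly all actives have a fitted effect of over 15% in size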). The essentials: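 NIH/3T3-derived 3T3Gli1-Luc cells with stably integrated Gli1-driven firefly luciferase, 2,000 cells/well, compounds added after 4 hr. Incubated 24 hr at 37C, 5% CO2; luminescence read after 30 min with luciferase reagent at room temperature.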

In assay [16] the target is Androgen receptor (Homo sapiens) (UniProt P10275). The assay is described as follows: qHTS assay to identify small molecule antagonists of the androgen receptor (AR) signaling pathway using the MDA cell line in the presence of 0.5 nM R1881 (AID 1259243). Further: nearly all actives have a fitted effect of over 50% in size. The essentials:
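MDA-kb2 cells (MMTV-luciferase, responsive to AR and GR) at 3,000/well, rested 5 h at 37C, 0% CO2, then given compounds plus 0.5 nM R1881 (final) for 16 hr. Luciferase read with ONE-Glo after 30 min at room temperature.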

Assay [17] has as its target Estrogen receptor (Homo sapiens) (UniProt P03372). The assay can be described thus: qHTS assay to identify small molecule antagonists of the estrogen receptor alpha (ER-alpha) signaling pathway using the BG1 cell line in the presence of 0.1 nM 17-beta-estradiol (AID 1259244). Further: nearly all actives have a fitted effect of over 50% in size. The gist of the method:
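VM7Luc4E2 cells (endogenous full-length ER-alpha, 4×ERE-luciferase), kept 5 days in phenol red-free, charcoal-stripped FBS medium; 4,000 cells/well. Compounds added with 0.1 nM (final) 17beta-estradiol, 22 hr at 37C; luminescence read with ONE-Glo after 30 min.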

Assay [18] is described as follows: qHTS assay to identify small molecule HDAC inhibitors - cell viability counter screen (AID 1259365). The essentials:
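Cytotoxicity was gauged in wild-type HCT-116 cells after a brief 2hr treatment with DMSO-dissolved compounds at 37C and 5% CO2, using CellTiter-Glo luminescence developed for 30min at room temperature.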

A short description of assay [19]: qHTS assay to identify small molecule antagonists of the androgen receptor (AR) signaling pathway using the MDA cell line in the presence of 0.5 nM R1881 - cell viability counter screen (AID 1259242). Further: nearly all actives have a fitted effect of over 45% in size. The gist of the method: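 MDA-kb2 cells (MMTV-luciferase, AR/GR responsive) were treated with compounds plus 0.5 nM R1881 (final) for 16 hr at 37C, 0% CO2. Viability was then read in the same wells as live-cell protease fluorescence (CellTiter-Fluor, 30 min).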

Several values for one entry are separate records, joined by “and”; a condition that tells them apart may be missing. Equal entries are not always repeated. Records with an inconclusive call do not appear. More than one record can exist for a structure, and the calls need not agree. Activity calls are given as the source filed them. Unless noted, the call rests on the fitted dose curve; in most records, active means well fitted curve in the direction sought with a large enough effect in the repeat runs; inconclusive means weak or mixed curves; inactive means no such curve, though single readings can be large; an effect the other way counts as inactive or inconclusive.
On the % scale 0 is the no-effect control and ±100 the full control effect.

Chain of Estrogen receptor (Homo sapiens) (P03372 whole entry, looked up): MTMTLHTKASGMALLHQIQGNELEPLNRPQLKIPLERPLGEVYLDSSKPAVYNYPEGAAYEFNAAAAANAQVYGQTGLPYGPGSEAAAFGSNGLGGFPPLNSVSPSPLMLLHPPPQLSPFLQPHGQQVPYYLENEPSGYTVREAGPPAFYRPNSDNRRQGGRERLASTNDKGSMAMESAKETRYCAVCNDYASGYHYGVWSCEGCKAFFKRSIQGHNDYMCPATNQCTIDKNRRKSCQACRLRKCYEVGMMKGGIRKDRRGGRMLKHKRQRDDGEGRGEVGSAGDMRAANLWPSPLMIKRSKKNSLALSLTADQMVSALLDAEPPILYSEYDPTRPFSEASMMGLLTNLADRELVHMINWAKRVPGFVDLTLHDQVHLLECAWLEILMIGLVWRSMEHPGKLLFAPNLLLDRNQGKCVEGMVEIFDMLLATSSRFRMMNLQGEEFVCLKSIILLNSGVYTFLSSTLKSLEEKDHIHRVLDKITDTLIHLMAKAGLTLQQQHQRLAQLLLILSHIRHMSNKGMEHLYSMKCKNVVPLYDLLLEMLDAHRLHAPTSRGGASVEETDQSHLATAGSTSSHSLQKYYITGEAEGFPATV
Chain of Androgen receptor (Homo sapiens) (P10275 whole entry, looked up): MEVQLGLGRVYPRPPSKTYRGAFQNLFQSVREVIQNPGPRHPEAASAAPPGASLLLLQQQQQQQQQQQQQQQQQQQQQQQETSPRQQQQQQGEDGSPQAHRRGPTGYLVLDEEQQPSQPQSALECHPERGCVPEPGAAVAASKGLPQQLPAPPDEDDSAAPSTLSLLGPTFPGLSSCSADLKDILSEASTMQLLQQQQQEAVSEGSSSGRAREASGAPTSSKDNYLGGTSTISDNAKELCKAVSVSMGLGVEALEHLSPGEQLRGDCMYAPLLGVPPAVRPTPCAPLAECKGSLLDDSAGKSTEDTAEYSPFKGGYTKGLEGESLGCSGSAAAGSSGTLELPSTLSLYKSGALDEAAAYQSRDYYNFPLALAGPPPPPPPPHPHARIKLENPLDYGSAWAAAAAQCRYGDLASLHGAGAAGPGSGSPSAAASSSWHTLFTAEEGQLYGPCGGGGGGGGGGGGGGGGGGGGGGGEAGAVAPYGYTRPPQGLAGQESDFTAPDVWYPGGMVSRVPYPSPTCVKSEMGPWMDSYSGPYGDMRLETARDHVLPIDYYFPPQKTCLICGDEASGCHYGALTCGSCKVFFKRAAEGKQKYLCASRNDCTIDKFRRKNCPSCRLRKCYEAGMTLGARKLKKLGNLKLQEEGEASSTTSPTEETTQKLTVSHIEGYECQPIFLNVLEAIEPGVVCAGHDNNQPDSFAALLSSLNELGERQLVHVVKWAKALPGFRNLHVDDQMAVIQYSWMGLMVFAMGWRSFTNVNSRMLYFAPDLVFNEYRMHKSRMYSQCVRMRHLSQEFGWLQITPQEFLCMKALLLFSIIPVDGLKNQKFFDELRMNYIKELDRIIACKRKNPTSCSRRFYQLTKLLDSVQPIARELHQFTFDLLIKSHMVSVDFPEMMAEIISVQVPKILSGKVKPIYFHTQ

With `CC(=O)OCC1=C(C(=O)O)N2C(=O)[C@@H](NC(=O)Cc3cccs3)[C@H]2SC1`, the Potency result in [1], in assay [2], in assay [3], in [4], in assay [5] and in [6] was “inactive” each time. Also, the Potency result in assay [7], in [8], in assay [9], in assay [10], in assay [11] and in assay [12] was “inactive” throughout. Moreover, the Potency entry in assay [13] and in assay [14] was “inactive” each time.

Regarding `CC(C)(C)NCC(O)c1cc(O)cc(O)c1` (stereo unspecified), the Potency result in assay [1], in assay [2], in [3], in [4], in assay [5] and in [6] was “inactive” throughout. Further, the Potency result in [7], in assay [8], in [9], in [10], in assay [11] and in assay [12] was “inactive” each time. The Potency result in [13], in assay [15] and in [14] was “inactive” each time.

In the case of `CC1COC(=O)O1` (stereo unspecified), the Potency result in assay [1] was “inactive and 43.6 µM (active)”; in assay [2], “inactive and 43.6 µM (active)”; in assay [8], “inactive and 43.6 µM (active)”. Further, the Potency result in assay [3], in assay [4], in assay [5], in assay [6], in assay [7] and in assay [9] was “inactive” each time. For the same molecule, the Potency entry in assay [16], in [17], in assay [11], in assay [18], in [12] and in [13] was “inactive” in each case. Also, the Potency result in assay [15] and in [14] was “inactive” throughout.

As for `CCN1CCCC1CNC(=O)c1cc(S(=O)(=O)CC)c(N)cc1OC` (stereo unspecified), the Potency result in [1], in [2], in assay [3], in [4], in assay [5] and in assay [6] was “inactive” each time. Besides, the Potency entry in assay [7], in assay [8], in [9], in [19], in assay [17] and in assay [11] was “inactive” in each case. For the same molecule, the Potency entry in assay [12], in assay [13], in [15] and in assay [14] was “inactive” in each case. Besides, in [10], the PLD induction was -3.27% [at 7.66 µM] (inactive).

For `OCCOCCN1CCN(C(c2ccccc2)c2ccc(Cl)cc2)CC1` (stereo unspecified), the Potency entry in assay [1], in [3], in assay [6], in assay [7], in assay [9] and in [19] was “inactive” in each case. For the same molecule, the Potency result in assay [11], in assay [18] and in assay [15] was “inactive” throughout. Moreover, the Potency in assay [2] was 24.2 µM (active) and inactive; in assay [4], 48.3 µM (active) and inactive; in assay [5], 6.83 µM (active) and inactive; in assay [8], 43.1 µM (active) and inactive; in assay [12], 26.9 µM (active); in assay [13] it was 19.1 µM (active) and inactive. In addition, the Potency in assay [14] was 7.59 µM (active) and inactive.

Regarding `COc1nc(C)nc(Cl)c1NC1=NCCN1`, the Potency entry in assay [1], in assay [2], in assay [3], in [4], in assay [5] and in assay [6] was “inactive” throughout. Also, the Potency entry in [7], in assay [8], in assay [9], in [17], in assay [10] and in [11] was “inactive” each time. Besides, the Potency result in assay [18], in assay [12], in assay [13], in assay [15] and in [14] was “inactive” throughout.

Values taken from PubChem BioAssay (Tox21).
